Hits are enriched below; roughly 10% of the tested compounds scored in any of these assays.
GPT2 inh: inhibitors of human GPT2 alanine aminotransferase. Q8TD30. Recombinant GPT2, coupled pyruvate oxidase/HRP Amplex Red fluorescence. Potency, µM (top dose mostly 57.7 µM), without a hit: top-dose activity change, negative = inhibition, usual class: inhibitors. 100,000 compounds, 0.25% hits. AID 1671188; also: nearly all actives have a fitted effect of over 60% in size
Target sequence (Q8TD30 whole entry, looked up): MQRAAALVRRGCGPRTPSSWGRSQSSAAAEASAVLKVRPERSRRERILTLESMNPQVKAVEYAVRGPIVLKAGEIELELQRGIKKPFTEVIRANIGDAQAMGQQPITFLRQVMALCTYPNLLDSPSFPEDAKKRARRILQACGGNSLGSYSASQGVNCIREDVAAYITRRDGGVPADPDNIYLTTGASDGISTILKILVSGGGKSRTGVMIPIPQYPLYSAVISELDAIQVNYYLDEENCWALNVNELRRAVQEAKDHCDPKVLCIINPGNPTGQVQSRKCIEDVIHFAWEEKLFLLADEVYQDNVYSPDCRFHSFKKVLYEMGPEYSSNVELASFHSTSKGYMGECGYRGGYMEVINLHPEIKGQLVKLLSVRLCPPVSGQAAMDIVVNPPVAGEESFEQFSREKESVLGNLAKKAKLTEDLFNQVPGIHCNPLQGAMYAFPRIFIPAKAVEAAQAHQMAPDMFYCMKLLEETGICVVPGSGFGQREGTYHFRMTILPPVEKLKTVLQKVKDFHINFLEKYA
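Recombinant GPT2 (10ng/uL) with 250uM a-KG and 2mM L-alanine, 30 min at room temperature, in HEPES pH 7.5 buffer. Pyruvate detected by pyruvate oxidase/HRP/Amplex Red fluorescence after 30 min in the dark; AOA (50uM) as positive control.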
HEK cytotox: HEK 293 cell cytotoxicity. HEK 293 viability, ATP luminescence (CellTiter-Glo), 48-72 h. 94,000 compounds, 6.6% hits. Potency, µM (titrated, usually from 115 µM), inactives show at the highest dose activity change, negative = cytotoxicity, most hits filed as inhibitors. AID 1345083; also: nearly all actives have a fitted effect of over 60% in size
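Viability of HEK 293 cells, plated at 250 cells/well, was judged by cellular ATP after compound treatment for 48 or 72 hr. Luminescence was imaged 10 min after CellTiter-Glo addition at room temperature.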
3T3 cytotox: cytotoxic compounds in NIH 3T3 cells. NIH 3T3 viability, CellTiter-Glo ATP luminescence, 48-72 h. Potency, µM (doses to about 96.7 µM), for inactives: at the top dose activity change, negative = cytotoxicity, actives largely listed as inhibitors. 94,000 compounds, 4.3% hits. AID 1345082; also: nearly all actives have a fitted effect of over 55% in size
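Cells were seeded at 400 per well, treated with pin-transferred compound, and kept 48 or 72 hr at 37 °C before CellTiter-Glo addition and luminescence imaging of cellular ATP.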
Luciferase inh: Photinus pyralis luciferase inhibition; P08659; 76,000 compounds, 2.5% hits; purified P. pyralis luciferase, luminescence, biochemical; Potency, µM (doses to about 115 µM), most hits filed as inhibitors; also: nearly all actives have a fitted effect of over 65% in size
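Inhibitors were tested against purified firefly luciferase in a biochemical, low-substrate format (both substrates at 10uM) and luminescence measured with a CCD imager.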
hNpr1 antagonist: blocks ANP-stimulated signaling of human Npr1 receptor; P16066; HEK293 hNpr1 GloSensor cGMP, ANP-stimulated luminescence; Potency, µM (series often up to 46.3 µM), for the others: at the highest dose activity change, negative = inhibition, most hits filed as inhibitors; 76,000 compounds, 1.6% hits; calls by dose curve; also: nearly all actives have a fitted effect of over 60% in size
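HEK293 cells stably expressing human Npr1 and cGMP GloSensor pGS-40F, loaded 2 h with 2% GloSensor reagent, given compound 30 min at room temperature. Luminescence read before and 20 min after 0.1 nM hNppA.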
Numbers without * were called inactive; i = inactive; ? = inconclusive; / = no result shown; [ ] = another dose, or the depositor's remark. Unless noted, calls follow the shape of the dose curve; as a rule, active = well fitted curve in the direction sought with a large enough effect; inconclusive = small, poorly fitted or top-dose-only effect, or another doubt; inactive = no such curve, though single readings can be large; an effect the other way counts as inactive or inconclusive. % is scaled to controls: 0 for no effect and ±100 for the full control effect; potency is read from the fitted curve at half-maximal effect.

SMILES | GPT2 inh | HEK cytotox | 3T3 cytotox | Luciferase inh | hNpr1 antagonist
Cc1noc(C)c1-c1cc2cc(CN(C)C)oc2c(-c2ccc([S+](C)(=O)[O-])cc2)n1 | 0.4%[88.5 µM] | ? | ? | i | -0.2%[70.6 µM]
CCc1ccc(NC(=O)Cn2c(-c3cccc(Cl)c3)nc(C)c(CCO)c2=O)cc1 | -10.8% | 28.2µM* | ? | i | 0.1%
COC(=O)[C@@H]1Cc2c([nH]c3ccccc23)[C@H]2C[C@@H](NCCNC(C)=O)C[C@@H](c3ccc(C(F)(F)F)cc3)N21 | ? | 25.1µM* | 20µM* | i | -9.0%
Cc1ccccc1C(=O)N1CCC(n2cc(-c3nc(-c4ccccc4)no3)nn2)CC1 | i | ? | -22.2% | i | -25.7%
N#Cc1ccc(CN2C3CCC2CN(C(=O)c2ccncc2)C3)cc1 | 3.6%[88.5 µM] | ? | ? | i | -7.3%[70.6 µM]
O=C(Nc1cccc(C(F)(F)F)c1)c1cc(-c2ccc[nH]2)n[nH]1 | 1.9% | -4.6% | -3.0% | ? | -23.6%
Nc1nc(C2CC(N)C2)cc(N2CC(c3nc4ccccc4[nH]3)C2)n1 (stereo not given) | i | -13.0% | -3.6% | i | 5.4%
Cn1ccnc1CN1C(=O)CO[C@H]2CN(CCCc3ccccc3)C[C@H]21 | 3.4%[88.5 µM] | ? | 112µM* | i | -24.9%[70.6 µM]
Oc1ccc(NCCN2CCCC2)cc1 | i | ? | 44.7µM* | / | /
FC(F)(F)c1ccc(CN2CCNc3cc(Nc4ccccc4)ncc3C2)cc1 | i | 44.7µM* | 25.1µM* | ? | ?
COc1ccccc1-n1c(=O)c(C(=O)N2CCN(C(=O)Nc3ccccc3)CC2)nc2cccnc21 | i | -2.1% | 0.4% | / | /
Fc1ccc(OC2CN(Cc3ccccc3)C2)c(F)c1 | 1.1%[88.5 µM] | -7.4%[172 µM] | -6.1%[138 µM] | / | /
COc1cccc(NC(=O)c2ccc3c(c2)NC(C)(COc2cccnc2)CO3)c1 (stereo not given) | -4.1%[88.5 µM] | 50.1µM* | ? | ? | 22.4µM*
COCCNC(=O)[C@@H]1CCC[C@@H](NCc2cccnc2)CN(C)C(=O)C1 | -2.0%[88.5 µM] | i | i | i | 4.7%[70.6 µM]
Cc1nc(-c2cccc(Cl)c2)n(CC(=O)Nc2ccc(F)cc2)c(=O)c1CCO | i | 39.8µM* | ? | i | -3.8%
COc1cc(NC(=O)c2ccc3c(c2)N(C)C2CCCN2C3=O)cc(OC)c1 (stereo not given) | i | ? | -11.8% | i | -7.7%
Cc1ccccc1-c1ncc2c(n1)OCCN(c1ccccc1)C2=O | -4.3%[88.5 µM] | ? | -34.0%[138 µM] | 20µM* | 2.7%[70.6 µM]
O=C(c1ccccn1)N1CCC(Cc2ccc(COc3ccncc3)cc2)CC1 | i | ? | 25.1µM* | / | /
CC(=O)N1CCCC1C(=O)N1CCC(N2Cc3cccn3C2=O)CC1 (stereo not given) | i | -1.6% | -21.1% | / | /
CCC(=O)N1CCN(c2nc3c(s2)CC(C(=O)Nc2cccc(C)c2C)CC3)CC1 (stereo not given) | i | 39.8µM* | ? | i | -20.1%
COc1ccccc1CC(=O)N1CCC(n2cc(-c3nc(-c4ccccc4)no3)nn2)CC1 | i | -1.6% | -18.1% | i | -0.1%
Fc1ccc(CN2CCNc3cc(Nc4ccccc4)ncc3C2)cc1F | 2.0%[88.5 µM] | 22.4µM* | 39.8µM* | i | -16.9%[70.6 µM]
CNC(=O)c1cc(C2CC2)nc2c1c(C1CCN(C(=O)Nc3ccccc3)C1)nn2C (stereo not given) | / | ? | -20.0% | / | /
Cc1noc(C)c1-c1cc2cc(CO)oc2c(N2CCN(c3ccccn3)CC2)n1 | 1.8%[88.5 µM] | 70.8µM* | ? | i | -15.3%[70.6 µM]
O=C(NC1CCN(Cc2ccccc2)CC1)c1cccc2c1CCN2C(=O)c1ccccc1 | i | 39.8µM* | ? | i | -27.7%
SMILES | GPT2 inh | HEK cytotox | 3T3 cytotox | Luciferase inh | hNpr1 antagonist
CCCN1CCC2(CCN([S+](=O)([O-])c3ccccc3)CC2)Oc2ccccc21 | i | ? | ? | i | 0.0%
Cc1noc(C)c1-c1cc2cc(CN(C)C)oc2c(N2CCN(c3ccccn3)CC2)n1 | -14.1%[88.5 µM] | 44.7µM* | 35.5µM* | i | -1.9%[70.6 µM]
COc1ccccc1C(=O)N1CCC(n2cc(-c3nc(-c4ccccc4)no3)nn2)C1 (stereo not given) | 2.2% | 28.2µM* | ? | 31.6µM* | 12.6µM*
O=C(NC1CCCc2c1[nH]c1c(Cl)cccc21)c1n[nH]c2c1CCC2 (stereo not given) | i | ? | 28.2µM* | i | -18.0%
CCCN1C(=O)Cc2cc(C(=O)NCc3ccc(C)c(C)c3)ccc21 | i | ? | ? | i | -15.4%
Cc1ccc(C)c(NC(=O)C2CCN(c3cc(C(F)(F)F)ncn3)CC2)c1 | i | ? | ? | i | -21.0%
O=C(NCCc1ccc(Cl)cc1)C1CCN(Cc2ccccc2-c2cccnc2)CC1 | i | ? | ? | / | /
CN(C)c1ccc(CN2CC[C@H](c3nc4ncccc4[nH]3)C2)cc1 | 3.8%[88.5 µM] | -22.7%[172 µM] | -9.7%[174 µM] | i | -7.2%[70.6 µM]
O=C(Nc1ccc2oc(-c3ccccc3)nc2c1)C1CCN(c2cnn(Cc3ccccc3)c(=O)c2)C1 (stereo not given) | i | -3.7% | -1.4% | ? | -1.7%
COc1cccc(-c2cc3c(=O)n(CCNC(=O)Cc4cccc(F)c4)ccn3n2)c1 | i | ? | ? | 11.2µM* | -2.5%
O=C(CCC1CCN(Cc2cc3ccccc3o2)CC1)NC1CCN(Cc2ccccc2)C1 (stereo not given) | 3.2% | ? | ? | i | -15.7%
Cc1ccc(-c2cc(C(=O)N3CCC(Cc4nncn4C(C)C)CC3)c3ccccc3n2)cc1C | i | 12.6µM* | ? | 5.62µM* | -26.5%
CC(C)(C)c1nnc2ccc(C(=O)N3CCOCC3)cn12 | -20.8%[88.5 µM] | -3.1%[172 µM] | -16.5%[138 µM] | / | /
Cc1noc(C)c1-c1cc2c(cc(C)n2CCN(C)C)c(-c2ccnn2C)n1 | -40.7%[88.5 µM] | ? | 44.7µM* | i | -14.4%[70.6 µM]
O=C(COc1ccccc1)Nc1ccc2c(N3CCOCC3)ncnc2c1 | i | ? | ? | i | -4.5%
Cc1ncc2n1C(=O)N(C1CCN(Cc3cccc4ccccc34)CC1)C2 | i | ? | ? | i | 0.0%
CCn1nc(C)c(-c2cc(C(=O)NCCc3noc(COC)n3)no2)c1C | i | ? | ? | i | 9.1%
COc1ccc(-c2cc(N3CCCC(NC(=O)c4ccccc4Cl)C3)n[nH]2)cc1 (stereo not given) | ? | ? | ? | 44.7µM* | -3.6%
O=C(CC1CCCN(c2cnn(CC3CC3)c(=O)c2)C1)NCCc1c[nH]c2ccccc12 (stereo not given) | i | 79.4µM* | ? | i | -1.3%
CSc1ccc(NC(=O)c2cc3c(s2)CN(C2CC2)C3)cc1 | i | ? | ? | ? | 11.2µM*
CCOc1cccc(CN2CC(Oc3ccc(-c4noc(COC)n4)cc3)C2)c1 | i | ? | ? | i | ?

Compound activity (PubChem BioAssay)
